Unmarked numbers belong to inactive results.
How the values were obtained:
Assay in all cases: log2 ratio of Biotin-Ahx-Ub-VS probe labelling (fragment/DMSO); higher = less target engagement (more negative = stronger competition), active = hit call of the paper (q ≤ 0.05, log2 ratio ≤ -1)
Conditions in all cases: compound concentration: 200 uM; treatment time: 3 h
OTUD6B = target: T1, OTUD6B (UniProt Q8N6M0)
T1 sequence (whole entry): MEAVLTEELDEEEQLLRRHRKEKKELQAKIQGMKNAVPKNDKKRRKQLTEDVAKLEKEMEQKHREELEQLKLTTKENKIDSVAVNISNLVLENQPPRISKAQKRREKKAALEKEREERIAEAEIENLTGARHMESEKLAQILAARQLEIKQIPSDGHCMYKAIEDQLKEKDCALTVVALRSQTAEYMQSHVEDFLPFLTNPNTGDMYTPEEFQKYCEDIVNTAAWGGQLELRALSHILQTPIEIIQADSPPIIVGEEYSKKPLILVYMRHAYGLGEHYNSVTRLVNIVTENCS
Outline: (§1)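 Labelled DUBs from HEK293T lysate were NeutrAvidin-enriched, digested with LysC and trypsin, and run by diaPASEF LC-MS/MS. Before that, each 495 µg sample in Tris/CHAPS/IGEPAL buffer with protease inhibitors was treated in triplicate with fragment at 200 µM or vehicle for 3 h, then with Biotin-Ahx-Ub-VS at 0.5 µM final for 1 h. Values are average log2 ratios of fragment over vehicle by unpaired t-test, based on global-median-normalised Spectronaut label-free quantities from proteins with ≥2 unique peptides.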

OTUD7B = target: T2, OTUD7B (UniProt Q6GQQ9)
T2 sequence (whole entry): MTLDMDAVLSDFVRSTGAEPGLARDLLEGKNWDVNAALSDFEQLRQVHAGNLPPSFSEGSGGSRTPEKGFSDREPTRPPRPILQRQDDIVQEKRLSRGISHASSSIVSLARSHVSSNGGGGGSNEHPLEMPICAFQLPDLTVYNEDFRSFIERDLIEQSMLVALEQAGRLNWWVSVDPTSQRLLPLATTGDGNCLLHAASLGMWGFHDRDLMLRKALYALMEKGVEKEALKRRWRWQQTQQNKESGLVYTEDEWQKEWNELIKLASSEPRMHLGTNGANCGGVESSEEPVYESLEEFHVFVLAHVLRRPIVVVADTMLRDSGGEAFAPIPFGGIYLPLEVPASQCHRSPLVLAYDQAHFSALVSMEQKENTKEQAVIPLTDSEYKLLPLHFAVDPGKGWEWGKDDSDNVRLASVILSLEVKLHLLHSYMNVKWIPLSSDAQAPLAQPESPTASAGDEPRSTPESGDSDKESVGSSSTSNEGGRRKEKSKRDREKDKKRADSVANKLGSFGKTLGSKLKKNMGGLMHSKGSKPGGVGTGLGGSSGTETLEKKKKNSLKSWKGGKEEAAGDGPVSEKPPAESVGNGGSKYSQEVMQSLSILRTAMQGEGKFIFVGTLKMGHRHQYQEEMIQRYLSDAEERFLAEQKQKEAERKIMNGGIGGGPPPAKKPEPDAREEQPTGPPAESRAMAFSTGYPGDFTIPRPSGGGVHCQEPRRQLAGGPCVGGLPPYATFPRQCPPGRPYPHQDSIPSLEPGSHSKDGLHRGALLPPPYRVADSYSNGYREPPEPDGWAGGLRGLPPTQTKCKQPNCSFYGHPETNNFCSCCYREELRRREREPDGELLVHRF
Outline: as §1

PRPF8 = PRPF8 (UniProt Q6P2Q9)
Outline: as §1

PSMD7 = target: T3, PSMD7 (UniProt P51665)
T3 sequence (whole entry): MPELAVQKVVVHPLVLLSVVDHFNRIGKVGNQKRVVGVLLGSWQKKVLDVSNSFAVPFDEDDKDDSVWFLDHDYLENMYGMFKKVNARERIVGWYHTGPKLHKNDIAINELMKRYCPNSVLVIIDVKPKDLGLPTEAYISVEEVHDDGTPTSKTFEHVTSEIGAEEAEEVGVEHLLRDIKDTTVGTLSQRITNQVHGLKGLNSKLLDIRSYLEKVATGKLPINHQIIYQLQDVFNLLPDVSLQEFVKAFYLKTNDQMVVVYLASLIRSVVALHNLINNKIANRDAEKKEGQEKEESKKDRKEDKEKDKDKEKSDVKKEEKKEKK
Outline: as §1

UCHL1 = UCHL1 (UniProt P09936)
UCHL1, sequence (P09936 whole entry, looked up): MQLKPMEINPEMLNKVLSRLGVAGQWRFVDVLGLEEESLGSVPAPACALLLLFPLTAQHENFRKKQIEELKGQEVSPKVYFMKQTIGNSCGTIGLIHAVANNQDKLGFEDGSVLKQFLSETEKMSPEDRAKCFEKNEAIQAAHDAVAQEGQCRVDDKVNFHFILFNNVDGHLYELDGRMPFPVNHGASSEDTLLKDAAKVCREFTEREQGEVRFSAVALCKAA
Outline: as §1

UCHL3 = target: T4, UCHL3 (UniProt P15374)
T4 sequence (whole entry): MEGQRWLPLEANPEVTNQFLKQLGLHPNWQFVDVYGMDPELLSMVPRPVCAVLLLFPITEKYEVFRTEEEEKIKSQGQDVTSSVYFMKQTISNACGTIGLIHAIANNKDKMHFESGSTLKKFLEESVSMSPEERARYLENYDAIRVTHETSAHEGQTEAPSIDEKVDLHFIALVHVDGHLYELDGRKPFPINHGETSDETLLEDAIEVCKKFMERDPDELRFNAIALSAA
Outline: as §1

UCHL5 = target: T5, UCHL5 (UniProt Q9Y5K5)
T5 sequence (whole entry): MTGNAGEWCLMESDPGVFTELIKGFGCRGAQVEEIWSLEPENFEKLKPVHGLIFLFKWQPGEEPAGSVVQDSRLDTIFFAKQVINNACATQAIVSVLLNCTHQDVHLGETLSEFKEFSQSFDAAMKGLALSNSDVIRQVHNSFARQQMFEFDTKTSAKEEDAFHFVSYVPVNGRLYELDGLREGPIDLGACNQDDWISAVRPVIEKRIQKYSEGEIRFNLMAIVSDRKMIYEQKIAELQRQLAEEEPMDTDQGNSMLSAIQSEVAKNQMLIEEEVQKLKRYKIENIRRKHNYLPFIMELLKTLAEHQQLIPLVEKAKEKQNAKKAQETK
Outline: as §1

USP10 = USP10 (UniProt Q14694)
USP10, sequence (Q14694 whole entry): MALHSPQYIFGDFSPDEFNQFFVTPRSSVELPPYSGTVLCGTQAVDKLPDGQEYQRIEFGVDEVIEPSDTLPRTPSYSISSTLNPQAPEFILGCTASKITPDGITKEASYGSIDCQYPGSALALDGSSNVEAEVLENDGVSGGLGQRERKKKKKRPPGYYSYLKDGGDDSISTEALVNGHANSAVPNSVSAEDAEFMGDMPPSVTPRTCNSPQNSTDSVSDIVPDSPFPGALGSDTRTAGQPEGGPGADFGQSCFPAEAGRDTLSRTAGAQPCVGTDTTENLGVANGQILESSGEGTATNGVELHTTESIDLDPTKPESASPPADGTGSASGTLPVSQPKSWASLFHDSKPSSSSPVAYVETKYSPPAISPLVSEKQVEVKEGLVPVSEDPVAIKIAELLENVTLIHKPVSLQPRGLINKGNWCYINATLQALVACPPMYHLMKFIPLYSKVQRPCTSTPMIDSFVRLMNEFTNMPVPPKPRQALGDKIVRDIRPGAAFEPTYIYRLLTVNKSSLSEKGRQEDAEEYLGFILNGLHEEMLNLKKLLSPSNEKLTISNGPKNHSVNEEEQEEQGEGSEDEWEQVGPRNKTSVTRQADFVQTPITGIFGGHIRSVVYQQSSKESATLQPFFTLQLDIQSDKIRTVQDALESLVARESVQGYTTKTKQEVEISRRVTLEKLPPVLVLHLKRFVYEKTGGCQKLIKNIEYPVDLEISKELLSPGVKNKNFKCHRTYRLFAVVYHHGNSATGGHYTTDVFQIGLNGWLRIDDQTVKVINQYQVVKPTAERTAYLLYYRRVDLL
Outline: as §1

USP15 = target: T6, USP15 (UniProt Q9Y4E8)
T6 sequence (whole entry): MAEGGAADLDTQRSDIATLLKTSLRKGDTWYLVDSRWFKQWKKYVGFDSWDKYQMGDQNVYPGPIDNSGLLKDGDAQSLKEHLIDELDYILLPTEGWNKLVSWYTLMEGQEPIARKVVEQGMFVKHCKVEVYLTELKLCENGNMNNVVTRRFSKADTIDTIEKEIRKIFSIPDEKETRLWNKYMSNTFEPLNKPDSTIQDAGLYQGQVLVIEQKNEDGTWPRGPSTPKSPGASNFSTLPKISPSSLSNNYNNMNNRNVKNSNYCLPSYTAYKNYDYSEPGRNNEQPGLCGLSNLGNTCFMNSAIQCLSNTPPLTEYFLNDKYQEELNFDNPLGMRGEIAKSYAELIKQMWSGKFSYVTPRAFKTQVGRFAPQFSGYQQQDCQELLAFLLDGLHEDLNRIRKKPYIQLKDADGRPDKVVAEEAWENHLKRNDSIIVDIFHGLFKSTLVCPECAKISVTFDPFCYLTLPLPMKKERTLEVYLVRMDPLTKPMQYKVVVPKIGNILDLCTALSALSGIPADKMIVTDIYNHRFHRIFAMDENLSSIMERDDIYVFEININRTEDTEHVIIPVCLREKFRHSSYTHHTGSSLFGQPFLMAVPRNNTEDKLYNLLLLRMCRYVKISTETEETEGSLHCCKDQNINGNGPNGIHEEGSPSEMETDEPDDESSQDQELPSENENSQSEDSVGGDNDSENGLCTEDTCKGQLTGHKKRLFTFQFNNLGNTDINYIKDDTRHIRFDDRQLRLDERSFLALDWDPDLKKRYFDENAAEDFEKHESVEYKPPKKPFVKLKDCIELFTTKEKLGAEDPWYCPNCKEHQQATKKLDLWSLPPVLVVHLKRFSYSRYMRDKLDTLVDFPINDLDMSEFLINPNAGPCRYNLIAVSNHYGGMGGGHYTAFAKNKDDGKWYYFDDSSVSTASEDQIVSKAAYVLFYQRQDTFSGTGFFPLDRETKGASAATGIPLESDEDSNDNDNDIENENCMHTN
Outline: as §1

Cc1ccc(C(=O)NCCNC(=O)CCl)cc1
log2 ratio of Biotin-Ahx-Ub-VS probe labelling (OTUD6B): -0.182 | log2 ratio of Biotin-Ahx-Ub-VS probe labelling (OTUD7B): -0.711 | log2 ratio of Biotin-Ahx-Ub-VS probe labelling (PRPF8): -0.064 | log2 ratio of Biotin-Ahx-Ub-VS probe labelling (PSMD7): -0.134 | log2 ratio of Biotin-Ahx-Ub-VS probe labelling (UCHL1): -1.75 (active) | log2 ratio of Biotin-Ahx-Ub-VS probe labelling (UCHL3): 0.104 | log2 ratio of Biotin-Ahx-Ub-VS probe labelling (UCHL5): -0.144 | log2 ratio of Biotin-Ahx-Ub-VS probe labelling (USP10): -0.111 | log2 ratio of Biotin-Ahx-Ub-VS probe labelling (USP15): -0.0554
